{"source": "PubChem BioAssay AID492953", "about": "(The Scripps Research Institute Molecular Screening Center, 2010)", "note": "The campaign covered roughly 340,000 compounds. About 4,200 (1.2%) were called active. Many of the other results were omitted from the sample, so actives are more common in it than they were. Values without a mark were called inactive.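 Rule for the calls: active = inhibition above the mean of all tested compounds plus 3 SD (cut at about 24% in these data); inactive = the rest.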"}
{"target": "Platelet-activating factor acetylhydrolase IB subunit alpha2 (Homo sapiens) (UniProt P68402)", "sequence (P68402 whole entry, looked up)": "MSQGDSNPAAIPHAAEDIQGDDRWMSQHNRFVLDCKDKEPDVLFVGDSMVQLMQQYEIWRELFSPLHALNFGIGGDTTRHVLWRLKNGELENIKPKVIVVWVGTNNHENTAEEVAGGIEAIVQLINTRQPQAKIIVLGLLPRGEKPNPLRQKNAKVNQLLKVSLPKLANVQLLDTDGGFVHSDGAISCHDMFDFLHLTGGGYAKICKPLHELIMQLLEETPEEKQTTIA", "assay": "inhibition of PAF acetylhydrolase 1b subunit 2 – biochemical, fluorescence polarization, human, primary screen (AID 492953);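 note: 0% = enzyme with DMSO and 100% = wells lacking PAFAH1B2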", "conditions": "recombinant PAFAH1B2, FP-rhodamine activity probe, at 3.39 µM, stronger effect = higher value"}
{"compound": "O=C(CNC(=O)c1cc(S(=O)(=O)N2CCOCC2)ccc1N1CCCC1)Nc1ccc(F)c(F)c1", "inhibition": "-4.31%"}
{"compound": "Cc1ccc(COc2ccc(/C=N/NC(=O)CN3CCCCC3)cc2)cc1", "inhibition": "25.1% (active)"}
{"compound": "CCOc1ccc(NC(=O)CSc2nc3ccccc3c(=O)n2Cc2cccs2)cc1", "inhibition": "6.05%"}
{"compound": "CSCCC(NC(=O)COc1ccccc1)C(=O)N1CCN(c2cccc(C(F)(F)F)c2)CC1", "note": "(stereo not given)", "inhibition": "7.1%"}
{"compound": "O=C(/C=C/c1ccc(Cl)cc1)N1CCN(c2ccccc2[N+](=O)[O-])CC1", "inhibition": "-2.36%"}
{"compound": "CC(=O)c1cccc(NC(=O)N2CCCC2C(=O)NCCc2ccccc2)c1", "note": "(stereo not given)", "inhibition": "4.97%"}
{"compound": "CCCCCCCCCCCC(=O)O", "inhibition": "30.2% (active)"}
{"compound": "O=C(O)c1[nH]c2ccccc2c1C(c1cccc(O)c1)c1c(C(=O)O)[nH]c2ccccc12", "inhibition": "94.6% (active)"}
{"compound": "O=C(CNC(=O)OCc1ccccc1)Oc1cc2oc(=O)cc(-c3ccccc3)c2cc1Cl", "inhibition": "45.7% (active)"}
{"compound": "Cc1ccc(S(=O)(=O)/N=C(/NC(=S)Nc2c(C)n(C)n(-c3ccccc3)c2=O)c2ccccc2)cc1", "inhibition": "9.33%"}
{"compound": "Oc1cc2c(cc1O)CN(C(=S)NCCc1ccc(Cl)cc1)CCC2", "inhibition": "63.6% (active)"}
{"compound": "Nc1ccc2nc3c(=O)[nH]c(=S)[nH]c3nc2c1", "inhibition": "33.8% (active)"}
{"compound": "Nc1cc(OC(=O)c2ccccc2Br)nn1S(=O)(=O)c1ccccc1", "inhibition": "-1.3%"}
{"compound": "CCCc1cc(=O)[nH]c(SCc2ccc(C#N)cc2)n1", "inhibition": "25.2% (active)"}
{"compound": "CCOCCOC(=O)C1=C(C)NC(=O)NC1c1ccc2c(c1)OCO2", "note": "(stereo not given)", "inhibition": "-0.7%"}
{"compound": "CC/C(=C(/c1ccccc1)c1ccc(OCC[N+](C)(C)C)cc1)c1ccccc1", "inhibition": "8.4%"}
{"compound": "Cc1nn(-c2ccccc2)c(C)c1/C=N/NC(=O)CSc1nc2ccccc2c(=O)n1-c1ccccc1", "inhibition": "2.37%"}
{"compound": "CC(C)C[C@H]1CN([C@@H](CC(C)C)CN2CCC[C@@H]2CN2C(=O)C(=O)NC[C@@H]2Cc2ccccc2)C(=O)C(=O)N1CCc1ccccc1", "inhibition": "1.5%"}
{"compound": "Cc1ccc(NS(=O)(=O)c2ccc3c(c2)n(C)c(=O)c(=O)n3C)c(C)c1", "inhibition": "0.65%"}
{"compound": "COc1ccc(C(=O)CSc2nnc(NC(=O)C3CC(=O)N(c4cccc(OC)c4)C3)s2)cc1", "note": "(stereo not given)", "inhibition": "-6.09%"}
{"compound": "O=C(NC(=O)c1ccc(Cl)c(Cl)c1)OC1CCS(=O)(=O)C1", "note": "(stereo not given)", "inhibition": "-3.52%"}
{"compound": "Clc1ccc2c(c1)C1=C(C(c3ccncc3)O2)C(c2ccc(Br)cc2)n2ncnc2N1", "note": "(stereo not given)", "inhibition": "2.64%"}
{"compound": "O=C(C1CC1)N1CCN=C1SCc1ccc(Cl)cc1", "inhibition": "10.5%"}
{"compound": "COc1ccccc1N1CCN(C(=O)c2ccc(Cl)c(S(=O)(=O)N3CCCC3)c2)CC1", "inhibition": "2.58%"}
{"compound": "COCCn1c(Cc2cccn2C)nnc1SCC(=O)Nc1nccs1", "inhibition": "-1.79%"}
{"compound": "Cc1ccc(-c2nc(CSCC(=O)NC3CCN(Cc4ccccc4)CC3)c(C)o2)cc1", "inhibition": "3.88%"}
{"compound": "N#Cc1ccc(C(c2nnnn2CCc2ccccc2)N2CCCCCC2)cc1", "note": "(stereo not given)", "inhibition": "25.7% (active)"}
{"compound": "O=C(CCS(=O)(=O)c1ccc(Br)cc1)NCCc1ccc(Cl)cc1", "inhibition": "25.1% (active)"}
{"compound": "COc1cc2c(cc1OC)C(Cc1cc(OC)c(OC)cc1[N+](=O)[O-])=NCC2", "inhibition": "0.33%"}
{"compound": "CC1(C(=O)OCC(=O)Nc2ncc(Cl)cc2Cl)CC1(Cl)Cl", "note": "(stereo not given)", "inhibition": "2.15%"}
{"compound": "C/C(=N\\OCC(=O)O)c1ccc(Cl)cc1", "inhibition": "9.56%"}
{"compound": "CCCCN(CC)CCCNC(=O)c1ccc(CSc2nc3ccncc3[nH]2)cc1", "inhibition": "-2.43%"}
{"compound": "O=C(CC1CCCCC1)NCc1ccccc1", "inhibition": "2.39%"}
{"compound": "COc1ccc(Cl)cc1NC(=O)CCS(=O)(=O)c1ccc(Br)cc1", "inhibition": "10%"}
{"compound": "O=C(O)CC/C(=C\\c1cc2c(cc1Br)OCO2)c1nc2ccccc2s1", "inhibition": "27.5% (active)"}
{"compound": "COc1ccc(/C(N)=N/OC(=O)CCCc2ccccc2)cc1", "inhibition": "6.71%"}
{"compound": "NC(=O)NCCCC(=O)O", "inhibition": "4.24%"}
{"compound": "CN(CCOc1ccccc1)Cc1nc2cc(Cl)ccc2c(=O)[nH]1", "inhibition": "-0.52%"}
{"compound": "O=C(NCc1cccc(Cl)c1)C1=CC=CN2CCS(=O)(=O)N=C12", "inhibition": "6%"}
{"compound": "O=C(c1cccc(S(=O)(=O)N2CCCCCC2)c1)N1CCN(Cc2ccccc2)CC1", "inhibition": "0.99%"}
{"compound": "CC12CCC(=O)N1C(C(=O)NCCN1C(=O)S/C(=C\\c3ccccc3F)C1=O)CS2", "note": "(stereo not given)", "inhibition": "-0.86%"}
{"compound": "COc1ccccc1C(=O)NCC(=O)OCC(=O)NNC(=O)c1ccc(Br)cc1", "inhibition": "4.05%"}
{"compound": "CCn1c(SCC(=O)Nc2cccc(F)c2)nnc1-c1cc2cc(Br)ccc2o1", "inhibition": "-4.23%"}
{"compound": "CCN(CC)CCCC(C)n1c2nc(=O)[nH]c(=O)c-2nc2cc(Cl)ccc21", "note": "(stereo not given)", "inhibition": "26% (active)"}
{"compound": "Cc1ccc(-c2cc(=O)[nH]c(NCc3ccccc3)n2)cc1", "inhibition": "24.5% (active)"}
{"compound": "Cc1ccc(C(=O)N/C(=C/c2ccc(-c3cccc([N+](=O)[O-])c3)o2)C(=O)NCCCN(C)C)cc1", "inhibition": "1.95%"}
{"compound": "COC(=O)c1c(-c2ccc(C)cc2)csc1N", "inhibition": "2.65%"}
{"compound": "ONC(=Nc1ccc(Cl)cc1)c1ccccc1Cl", "inhibition": "15%"}
{"compound": "COc1ccc(CCNC(=O)CN2CCC(n3nnc4cc(F)ccc43)CC2)cc1OC", "inhibition": "4.75%"}
{"compound": "Cc1nn(-c2ccc(F)cc2)c(Cl)c1/C=C(/CCC(=O)O)c1nc2ccccc2s1", "inhibition": "4.71%"}
{"compound": "CCN(C(=O)CN1CCN(Cc2ccccc2)CC1)c1c(N)n(Cc2ccccc2)c(=O)[nH]c1=O", "inhibition": "-0.83%"}
{"compound": "Cc1ccc(S(=O)(=O)NC2CCCCCC2)cc1", "inhibition": "11.5%"}
{"compound": "CCCCNC(=O)N(O)C1N(/N=C/c2ccccc2O)C(=S)SC1(C)C", "note": "(stereo not given)", "inhibition": "4.39%"}
{"compound": "O=C(NCCN1CCN(C(=O)c2cccc([N+](=O)[O-])c2)CC1)C(=O)NCc1ccc(Cl)cc1", "inhibition": "10.4%"}
{"compound": "O=C(COC(=O)Cn1[nH]c(=O)c2ccccc2c1=O)Nc1ncc(Cl)cc1Cl", "inhibition": "2.27%"}
{"compound": "O=C(CN1C(=O)CSC1=O)N1CCCC(Nc2ccc(F)cc2)C1", "note": "(stereo not given)", "inhibition": "-1.15%"}
{"compound": "CN(CC(=O)Nc1ccc(Cl)cc1)C(=O)c1ccc(COc2ccccc2)cc1", "inhibition": "7.71%"}
{"compound": "Cc1ccc(S(=O)(=O)CCC(=O)OCC(=O)NCCc2ccc(S(N)(=O)=O)cc2)cc1", "inhibition": "-1.78%"}
{"compound": "CSc1ncnc2c1ncn2CC(=O)C1CCC2C3CCC4=CC(=O)CCC4(C)C3CCC12C", "note": "(stereo not given)", "inhibition": "3.57%"}
{"compound": "Cc1ccc(S(=O)(=O)NC(=O)Nc2nc(-c3ccc(F)c(F)c3)cs2)cc1", "inhibition": "30.1% (active)"}
